Molecules are shown by their SMILES. Out of some 52,000 compounds screened, about 1,700 (3.3%) were called active. The entries come from a sample that favours actives as a whole. Values without a mark were called inactive. Cut-off read from the data, not from the text of the source: active = survival mostly below about 52% (no sharp cut-off); inactive = mostly above about 56%.

The experiment deals with Wild type. Briefly: growth inhibition of S. aureus wild type versus tarO mutant, primary screen, teichoic acid synthesis inhibitors, RN4220, OD600 (AID 463173). Conditions: S. aureus RN4220 wild type/DeltatarO growth, OD600, 18 h, stronger effect = lower value, screened at 18.75 µg/mL (by protocol).
`Cc1cn2c(=O)cc(COc3ccccc3NC(=O)c3ccc(Cl)cc3)nc2s1`: the survival is 85%.

As to `Cc1ccc(CNC(=O)C(C)n2nc(C)c3sc4ccccc4c3c2=O)cc1` (stereo not drawn), the survival was 105%.

In the case of `CC1CCN(C(=O)Cn2cc(SCC(=O)NCc3ccc(F)cc3)c3ccccc32)CC1`, the survival was 89%.

For `Cc1nc(C)c(-c2csc(NCc3ccccc3)n2)s1`, the survival is 123%.

For `c1ccc(-c2nc3cc(Cc4ccc5oc(-c6ccccn6)nc5c4)ccc3o2)nc1`, the survival was 113%.

`Cc1cc(C(=O)N2CCN(c3cc(Cl)ccc3C)CC2)c2c(C)nn(-c3ccccc3)c2n1`: the survival was 136%.

For the compound `CCCOC(=O)c1ccc(Nc2nc3ccccc3nc2-n2nc(C)cc2C)cc1`, the survival was 32%.

Take `COc1cc(CNCCSc2nnnn2C)ccc1OCc1c(F)cccc1Cl`: the survival was 73%.

For the compound `Fc1ccc(-c2noc3ncnc(NCc4cccc(Cl)c4)c23)cc1`, the survival was 55%.

Consider `O=C(CSc1nc(-c2ccccc2)cn1-c1ccccc1)Nc1ccccc1`, for which the survival was 68%.

For `CCCNS(=O)(=O)c1ccc(OCC(=O)NCc2ccccn2)cc1`, the survival is 122%.

For `Fc1ccc(-c2noc3ncnc(NCC4CCN(Cc5ccc(Cl)cc5)CC4)c23)cc1`, the survival was 81%.

In the case of `CCN1CCN(c2cc(C)c3cc(NC(=O)c4cc(Cl)ccc4OC)ccc3n2)CC1`, the survival is 2% (active).

With `CCOCCc1nn2c(=O)cc(COC(=O)c3ccc(NC(=O)c4cccs4)cc3)nc2s1`, the survival was 118%.

Take `COc1ccc(NCc2nnc3n2CCCCC3)c(OC)c1`: the survival was 73%.

Take `CCOc1ccc(-c2cc(CCCC(=O)NCCc3cc(OC)c(OC)c(OC)c3)no2)cc1`: the survival is 59%.

In the case of `Cc1ccc(NC(=O)Cn2c(=O)n(-c3ccccc3)c(=O)c3ccc(C(=O)NCc4ccc5c(c4)OCO5)cc32)c(C)c1`, the survival was 138%.

With `Cc1cc(F)ccc1NC(=O)Cn1cc(S(=O)(=O)NC(C)C)c(S(=O)(=O)NC(C)C)c1`, the survival was 73%.

Take `CCN1CCN(C(C)C(=O)NC(c2ccccc2)c2ccccc2)CC1` (stereo not drawn): the survival is 113%.

As to `COc1ccc(CCNC(=O)CN(c2cc(C(F)(F)F)ccc2Cl)S(C)(=O)=O)cc1`, the survival was 68%.

As for `Cc1cccc(OC(C)C(=O)Nc2nonc2-c2ccc(Br)cc2)c1C` (stereo not drawn), the survival was 94%.

`COc1ccc(OC)c(NC(=O)CSC2=Nc3ccccc3C3=NC(CCC(=O)NCCc4ccccc4)C(=O)N23)c1` (stereo not drawn): the survival is 73%.

Take `COc1ccc(-c2nc(-c3ccccc3)c(-c3ccc(O)cc3)[nH]2)cc1`: the survival is 3% (active).

For the compound `COc1cccc(N2CCN(C(=O)c3c4c(nc5ccccc35)C(=O)N(C3CCCCC3)C4)CC2)c1`, the survival was 88%.

For the compound `Cc1ccc(NC(=O)Nc2nc3c(s2)CCCCCC3)cc1C`, the survival was 69%.

As for `COc1ccc(OC)c(NC(=O)Cn2cc(C(=O)c3ccc(Cl)cc3)c(=O)c3cc(OC)ccc32)c1`, the survival is 68%.

`CSc1cccc(Nc2cc(C(=O)NC3CCCCC3)c3ccccc3n2)c1`: the survival was 142%.

Consider `COc1ccc(N2CCN(C(=O)c3oc4ccccc4c3NC(=O)c3ccccc3OC)CC2)cc1`, for which the survival is 129%.

With `CCC(=O)Oc1c(Sc2ccc(Cl)cc2)c(C)nn1C(C)(C)C`, the survival was 60%.

Take `CCOc1ccc(N=C(c2ccccc2)N2CCOCC2)cc1`: the survival was 99%.

`COCCNC(=O)CCCN1C(=O)CCn2nc(-c3cccn3C)cc21`: the survival was 68%.

As for `Cc1cccc2cc(C#N)c(SCC(=O)NCC3CCCO3)nc12` (stereo not drawn), the survival is 103%.

For `COc1ccccc1Nc1nc2c(S(=O)(=O)c3ccc(C(C)C)cc3)nnn2c2ccsc12`, the survival is 116%.

With `CCOC(=O)c1c(NC(=O)COc2cccc(C(F)(F)F)c2)sc2c1CCC(C)C2` (stereo not drawn), the survival was 74%.

On to `COc1ccccc1NC(=O)CSc1nc(-c2ccccc2F)nc2cc(=O)[nH]n12`, for which the survival is 73%.

In the case of `CCOC(=O)c1cnc2c(ccc3ccccc32)c1Nc1cccc(Cl)c1`, the survival was 23%.

Consider `O=C(Nc1ccccc1)Nc1nnc(SCC(=O)N2CCCCC2)s1`, for which the survival is 131%.

`O=C(c1ccccc1)n1nc(-c2ccccc2)nc1NCc1ccc(F)cc1`: the survival is -4% (active).

Regarding `Cc1cccc(C(=O)Nc2nc(-c3nnn(-c4cc(F)ccc4F)c3C)ns2)c1`, the survival is 133%.

As for `Cc1ccc2nc(Cl)c3cc(C(=O)N4CCCC(C)C4)sc3c2c1` (stereo not drawn), the survival is -2% (active).

Regarding `CCS(=O)(=O)c1ncc(Cl)c(C(=O)Nc2ccccc2)n1`, the survival was 70%.

As to `COc1ccc(S(=O)(=O)NCCc2csc3nc(-c4ccccc4)nn23)cc1OC`, the survival was 71%.

Regarding `CCC(=O)Nc1sc2c(c1C(=O)Nc1ccc(OC)cc1)CCC(C(C)(C)C)C2` (stereo not drawn), the survival was 2% (active).

On to `CCc1cccc(CC)c1NC(=O)CN(C)S(=O)(=O)c1ccc2c(c1)n(C)c(=O)c(=O)n2C`, for which the survival was 81%.

Regarding `COc1cccc(C(=O)c2cn(CC(=O)NCCc3ccccc3)c3nc(C)ccc3c2=O)c1`, the survival was 64%.

`C=CCN(CC=C)C(=S)Nc1ccc2nc(C)c(C)nc2c1`: the survival was 110%.

For `CCc1ccc(-n2c(=O)c3c(C)c(C(=O)N(C)C)sc3n(CC(=O)Nc3cc(Cl)ccc3C)c2=O)cc1`, the survival was 129%.

Turning to `O=C(c1ccc(F)cc1)n1nc(-c2cccnc2)nc1NCc1ccccc1`, the survival is 81%.

Consider `COc1cccc(NC(=O)CCc2nnc3n(CC(C)C)c(=O)c4ccccc4n23)c1`, for which the survival was 92%.

For the compound `CCOc1ccc(NC(=O)c2ccc(-c3cccc(Cl)c3C)o2)cc1`, the survival was 66%.

In the case of `COc1cc2c(cc1OC)C(COc1ccccc1OC)N(C(=O)c1ccccc1OC)CC2` (stereo not drawn), the survival is 73%.

With `Cc1ccc(N2CCN(c3cc(C)nc4c(-c5ccc(Cl)cc5)c(C)nn34)CC2C)cc1` (stereo not drawn), the survival is 14% (active).

Take `CCCS(=O)(=O)Nc1cc2c(cc1NCc1ccccc1)n(C)c(=O)n2C`: the survival is 82%.

On to `Cc1cccc(CC(=O)NC2CC(=O)N(c3ccccc3)C2)c1` (stereo not drawn), for which the survival was -6% (active).

With `CCCCOc1cccc(C2c3c(-c4cc(C)ccc4O)n[nH]c3C(=O)N2CCOC)c1` (stereo not drawn), the survival is 25%.

`CCOC(=O)c1cc(-c2ccccc2)n(CCC(=O)NCCc2ccc(C)cc2)c1C`: the survival is 73%.

Consider `Cc1ccc(-n2ncc(C(=O)NCc3ccccn3)c2C2CCN(C(=O)OC(C)(C)C)CC2)c(C)c1`, for which the survival is 45%.

As to `Cc1cccc(CCNC(=O)c2nn(C)c3c2CSc2ccccc2-3)c1`, the survival was 87%.

Regarding `COc1ccccc1-c1c(C)nn2c(-c3ccccc3)cc(-c3ccccc3)nc12`, the survival is 77%.

Take `COc1ccc(-c2cc(C(F)(F)F)nc(SCC(=O)NCc3ccc(Cl)cc3)n2)cc1`: the survival was 83%.

For the compound `COc1ccc(N2CCN(S(=O)(=O)c3ccc(-c4ccno4)cc3OC)CC2)cc1`, the survival was 1% (active).

Turning to `Cc1ccc(CNC(=O)c2c(C)oc3ncnc(N4CCOCC4)c23)cc1`, the survival was -1% (active).

Turning to `CCn1c(=O)c2cc(C(=O)NCc3ccc(F)cc3Cl)sc2c2ccccc21`, the survival is 81%.

As for `CCn1c(C(=O)Nc2ccccc2C(=O)OC)cc2sc(Cl)cc21`, the survival was 43%.

Take `COc1ccccc1-c1nnc(SCC(=O)c2ccc(Cl)cc2)n1-c1ccccc1`: the survival is 0% (active).

`CCc1cccc(NC(=O)c2ccc(NC(=O)N3CCSc4ncccc43)cc2)c1`: the survival is -3% (active).

As to `CCOC(=O)c1c(NC(=O)COc2ccc(Cl)cc2Cl)sc2c1CCCCC2`, the survival was 76%.

Regarding `Cc1cccc(NC(=O)CN2C(=O)COc3ccc(S(=O)(=O)N4CCC(C)CC4)cc32)c1C`, the survival is 101%.

With `Cc1[nH]c2ccccc2c1C1(O)C(=O)N(Cc2ccccc2)c2ccc(Br)cc21` (stereo not drawn), the survival was 14% (active).

For the compound `O=C(C1CCN(c2ncnc3c2nc2n3CCCCC2)CC1)N1CCN(c2ccccc2)CC1`, the survival was 71%.

Take `Fc1ccc(Nc2nc(SCc3ccc(Cl)cc3)nc3ccccc23)cc1`: the survival is 90%.

`COc1ccc2ncc3c(-c4ccccc4)nn(-c4ccc(C)c(C)c4)c3c2c1`: the survival is 0% (active).

For the compound `Cc1cc(C)cc(-n2nnc(-c3nsc(NC(=O)c4ccccc4Cl)n3)c2C)c1`, the survival is 49%.

Consider `C=Cc1ccc(CN2C(=O)N(c3ccc(CC)cc3)S(=O)(=O)c3ccccc32)cc1`, for which the survival is 1% (active).

In the case of `CC1=CC(C)(C)Nc2ccc(OC(=O)c3ccco3)cc21`, the survival was 125%.

With `CC(C)(C)c1ccccc1NC(=O)CSc1nc(-c2cccs2)cc(C(F)(F)F)n1`, the survival is 10% (active).

Consider `COc1ccc(-c2cc(C(F)(F)F)n3nc(C(=O)NCC45CC6CC(CC(C6)C4)C5)cc3n2)cc1`, for which the survival was 62%.

`CCOC(=O)Cn1c(=O)n(CC2CCCO2)c2nc(-c3ccc(C(C)C)cc3)nc(C(N)=O)c21` (stereo not drawn): the survival was 1% (active).

On to `COc1cccc(C(=O)Nc2ccc(C(=O)OCc3cc(=O)n4nc(C5CC5)sc4n3)cc2)c1`, for which the survival was 63%.

On to `CCN(C(=O)Cn1c(C(=O)OC)cc2sccc21)c1cccc(C)c1`, for which the survival is 73%.

On to `COc1ccc(C(=O)Nc2ccc(C(=O)OCc3cc(=O)n4nc(C5CC5)sc4n3)cc2)cc1`, for which the survival is -3% (active).

As for `CC(=O)Nc1c(C)nn(-c2ccccc2)c1N1CCC(C(=O)NCc2ccccc2Cl)CC1`, the survival was -4% (active).

As to `COc1cc(OC)c(NC(=O)Cn2c(=O)nc(-c3ccccc3)c3ccccc32)cc1Cl`, the survival is 68%.

`COc1ccc(Cn2c(CO)cnc2SCc2ccccc2)cc1`: the survival is 69%.

Regarding `CC1CCN(S(=O)(=O)c2ccc3nc(N4CCN(c5ccc(F)cc5)CC4)ccc3c2)CC1`, the survival is 92%.

Consider `COc1ccc(Cl)cc1NC(=O)c1cc2nc(-c3ccc4c(c3)OCO4)cc(C(F)(F)F)n2n1`, for which the survival was 65%.

As for `CC1=C(c2ccc(C(C)C)cc2)S(=O)(=O)N=C1N1CCC(C(=O)NCc2ccccc2)CC1`, the survival is -3% (active).

As for `CCc1cccc(CC)c1N(COC)C(=O)Cn1c(CC)nc2ccccc21`, the survival was 74%.

As to `Cc1ccc(CSc2cn(CC(=O)N3CCCCC3)c3ccccc23)cc1`, the survival is 90%.

Regarding `CC(=O)Nc1ccc(NC(=O)c2cc(-c3ccc4c(c3)OCCO4)on2)cc1`, the survival was 109%.

`CCCCOc1ccc(S(=O)(=O)Nc2ccc(-c3ccc(N4CCCCCC4)nn3)cc2)cc1`: the survival is 75%.

In the case of `CCOC(=O)c1c(C)oc2c1c(O)c(N=O)c1ccccc12`, the survival was 7% (active).

For the compound `CCOC(=O)c1ccc2c(c1)[C@@H]1C=CC[C@@H]1[C@H](c1cccc(OC)c1OC)N2`, the survival was 0% (active).

For `Cc1cc(C)cc(OCc2ccc(C(=O)Nc3ccccc3F)o2)c1`, the survival was 72%.

For `O=c1c(NCc2cccs2)nccn1-c1ccccc1`, the survival is 74%.

As for `CN(CC(=O)NCc1ccccc1)S(=O)(=O)c1ccc2[nH]c3c(c2c1)CCCC3`, the survival is 72%.

As for `COc1ccc(-c2ccc(-c3noc(-c4cc(OC)cc(OC)c4)n3)c(OC)n2)cc1`, the survival was 49%.

With `CCCn1c2ccccc2c2cnn(CC(=O)NCC3CCN(Cc4ccccc4C)CC3)c(=O)c21`, the survival was 14% (active).

In the case of `CCOc1ccccc1CN1CCc2nc(N3CCN(C)CC3)ncc2C1`, the survival was -4% (active).

Turning to `Cc1ccc(-n2ncc(C(=O)NCCN3CCCC3)c2C2CCN(C(=O)OC(C)(C)C)CC2)cc1`, the survival was 153%.

For the compound `Fc1ccccc1Nc1ncnc2c1nc1n2CCCCC1`, the survival is 74%.

With `Cc1ccc(Cl)cc1N1CCN(CCNC(=O)Nc2ccccc2Cl)CC1`, the survival was 98%.

Take `CCOC(=O)c1cnc2c(OC)cccc2c1Nc1cccc(O)c1`: the survival is 73%.

The values above are taken from PubChem BioAssay AID463173 (ICCB-Longwood Screening Facility, Harvard Medical School, 2010).
